Source: PubChem BioAssay (several laboratories)
The list is not random: actives were taken first. Their share in the collection is about 1.4%.
CRFR2-BP ag: agonists of human CRF-binding protein/CRF-R2 receptor complex; hit rate 0.46% among 350,000; HEK293 CRF-R2/CRF-BP, calcium dye fluorescence (FLIPR); percent of saturating CRF peptide response; activation, % at 13.2 µM;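 active = activation of at least 50%, plus an integration ratio under a set limit after plate pattern correction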;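 note: plate controls were neutral control wells without compound for no effect and CRF at EC100 for full effect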
HNF4A DNA FP: change in binding of human HNF4 alpha to DNA | P41235 | HNF4a-FITC DNA binding, fluorescence polarization, 1 h | activity change, % at 10 µM | hit rate 0.3% among 360,000; in the data active = activity change above about 30%, passing the limit was not always enough
TPT1 inh: blocks Candida albicans tRNA 2'-phosphotransferase. recombinant caTPT1, FP RNA substrate dephosphorylation. inhibition, % at 5 µM. hit rate 0.81% among 300,000. AID 1962;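 active = inhibition above the mean of all tested compounds plus 3 SD, set per screening campaign, cut at about 24% in these data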;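 note: plate controls were DMSO alone for no effect and ferristatin control at 100 nM for full effect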
IDE cell activ: IDE (human) activation, cell-based; HEK cells, FAbeta-B cleavage, fluorescence polarization; 0% vehicle, 100% cell-free pure enzyme wells; activation, % at 5.96 µM; AID 493087; hit rate 0.073% among 340,000;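 active = activation above the mean of all tested compounds plus 3 SD, set per screening campaign, cut at about 17% in these data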
IDE inh: inhibitors of human insulin-degrading enzyme in cells; P14735; HEK cells, FAbetaB cleavage, fluorescence polarization; inhibition, % at 5.59 µM; hit rate 0.41% among 320,000; AID 434962;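 active = percent inhibition above the average of all tested compounds plus 3 SD, set per screening campaign, cut at about 16% in these data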;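 note: IDE supplied by intact live HEK cells; FP after avidin binding of uncleaved biotin substrate so inhibition keeps polarization high; 0% = DMSO wells and 100% = 60 µM reference IDE inhibitor Ii1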
IDE inh confirm: confirmation of human insulin-degrading enzyme inhibitors in cells. shares compounds with IDE inh. HEK cells, FAbetaB cleavage, fluorescence polarization. inhibition, % at 5.59 µM. hit rate 51% among 1,200. AID 435028;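 active = mean inhibition across triplicate wells above the cutoff set by the earlier primary insulin-degrading enzyme screen, cut at about 16% in these data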;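 note: 0% = DMSO wells and 100% = 60 µM reference IDE inhibitor Ii1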
HEK cytotox: counter-screen for IDE inhibitors: cytotoxicity in HEK cells | shares compounds with IDE inh | HEK293 cytotoxicity, ATP luminescence | inhibition, % at 5.59 µM | hit rate 28% among 1,200 | AID 449730; in the data active = inhibition above about 22%;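 note: 0% = vehicle wells and 100% = reference cytotoxic drug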
Active calls of the source: *; . = no result given; ! = a repeat was not active.

SMILES	CRFR2-BP ag	HNF4A DNA FP	TPT1 inh	IDE cell activ	IDE inh	IDE inh confirm	HEK cytotox
Cc1ccc(C(=O)OCC(=O)Nc2cc(C(C)(C)C)no2)c(C)c1	5	3	.	-1	0	.	.
O=C(Nn1c(O)c(C=C2N=c3ccccc3=N2)sc1=S)c1ccccc1	5	4	7	-15	20*	15	6
O=C(c1cc2c(F)cccc2s1)N1CCCC1	1	3	-3	-3	-2	.	.
O=C(Nc1ccccc1Cl)N1CCCN(c2nc(-c3ccccc3)ns2)CC1	3	-1	0	-15	21*	8	31*
COc1ccc(OCCNC(=O)Nc2cc(F)c(F)cc2Cl)cc1	1	3	0	-9	18*	3	6
c1ccc(Cn2ncc3c(NCc4ccco4)ncnc32)cc1	-1	-3	0	-11	18*	10	12
O=C(O)c1cccc([N+](=O)[O-])c1C(=O)Nc1ccc2ccccc2c1	0	-3	-5	-5	-1	.	.
CC(CC(=O)O)CC(=O)N1CCN(S(=O)(=O)c2cccs2)CC1 (configuration not stated)	4	4	-1	-24	20*	12	9
CC1=CC(C)(C)Nc2ccc(OC(=O)CN3C(=O)CCC3=O)cc21	0	0	-5	-14	26*	32*	92*
CCN1CCc2c(sc(NC(=O)Nc3ccc(Cl)c(Cl)c3)c2C(N)=O)C1	239*	-84	13	-124	110*	58*	20
COc1ccc(N2CC(C(=O)Nc3nnc(SCC(=O)N4CCOCC4)s3)CC2=O)cc1 (configuration not stated)	0	3	-4	3	8	.	.
CCOc1ccccc1-n1c(SCC(=O)N(C(C)C)C(C)C)nnc1-c1cccnc1	1	-1	-6	-20	12	.	.
Cc1ccc2nc(/C(C#N)=C\c3cc(O)ccc3[N+](=O)[O-])[nH]c2c1	7	-6	10	6	0	.	.
COc1cc(N=c2ssnc2Cl)c(OC)cc1Cl	2	1	-4	-19	18*!	12	34*
CCC(=O)NC(c1ccc(C)cc1)c1cc([N+](=O)[O-])c2cccnc2c1O (configuration not stated)	-3	-5	-1	6	33*	1	39*
COc1ccc(CN(C(=O)c2snc(C(N)=O)c2N)C(C(=O)NC2CCCC2)c2ccc(OC)cc2)cc1 (configuration not stated)	-1	0	-1	4	0	.	.
C#CCOCCOCCOCCNc1nc(N2CCN(C(=O)CCCCCCCCCCNC(=O)[C@@H](CCC(=O)O)n3cc(CCCCCN)nn3)CC2)nc(N2CCN(C(=O)CCCCCCCCCCNC(=O)[C@H](CO)n3cc(CCCCCN)nn3)CC2)n1	9	8	-2	5	-1	.	.
CS(=O)(=O)c1ccc(C(=O)NCC2(N3CCCCC3)CCCCC2)cc1	0	1	-3	0	16*	6	10
O=C1NC[C@H](Cc2ccccc2)N(CC2CCN(CCc3ccc(-c4ccccc4)cc3)CC2)C1=O	-1	3	.	-2	.	.	.
CN(CC(=O)Nc1ccc2c(c1)CCC2)CC(=O)Nc1ccccc1Br	-2	1	-3	-5	19*	4	8
O=C(O)c1ccccc1NS(=O)(=O)c1cccc(-n2sc3ccccc3c2=O)c1	1	-2	5	-20	90*	73*	1
Cc1cccc(C)c1NC(=O)CCCCCC1NC(=O)NC1C (configuration not stated)	-1	-1	-1	-42	22*	1	7
COc1ccc(CN=Cc2c(O)[nH]c3ccccc23)cc1	0	3	1	2	9	.	.
COc1cc(SSc2cc(OC)cc([N+](=O)[O-])c2N)c(N)c([N+](=O)[O-])c1	0	-6	-3	-27	21*	18*	24*
COc1cccc(-c2nn(C)c3sc(C(=O)Nc4ccc5c(c4)OCCO5)cc23)c1	1	3	0	-15	25*	9	20
SMILES	CRFR2-BP ag	HNF4A DNA FP	TPT1 inh	IDE cell activ	IDE inh	IDE inh confirm	HEK cytotox
COCCCNc1nc(N)c([N+](=O)[O-])c(NC2CCCCC2)n1	-3	4	-1	1	4	.	.
CC(C)(C)SCCNC(=O)CN(c1ccccc1)S(=O)(=O)c1ccc(F)cc1	-5	5	-2	1	4	.	.
CCOC(=O)N1CCN(CC(O)COc2ccc(-c3ccccc3)cc2)CC1 (configuration not stated)	-2	-4	0	-17	17*	10	11
CC(C)(C)c1ccc(C(=O)N2CCC2(C)C(=O)Nc2cccc3ncccc23)cc1 (configuration not stated)	.	-5	.	.	.	.	.
Cc1c(Cl)cccc1NC(=O)N1CCCN(c2nc(-c3ccccc3)ns2)CC1	-3	0	1	-12	17*	2	51*
Cc1cccc(NC(=O)c2sc3nc(-c4ccccc4)cn3c2C)n1	10	15	18	-11	17*	11	29*
CC(c1nc2ccccc2n1Cc1ccccc1)n1c(-c2cnccn2)nc2ccccc21 (configuration not stated)	.	1	.	.	.	.	.
Cc1nc(Nc2nc(CSc3nc4ccccc4[nH]3)cc(=O)[nH]2)nc2ccccc12	2	3	1	-38	45*	10	42*
Cc1cc(C)c2nc(/N=C(\N)NC(=O)c3ccccc3)nc(C)c2c1	1	0	-4	5	17*	4	10
CCCCCCc1cc2cc(/C(N)=N/NC(=O)c3ccncc3)c(=O)oc2cc1O	102*	114	.	-36	29*	97*	16
CC1(C)C(=O)OC(c2cccn2-c2ccc([N+](=O)[O-])cc2)C(C)(C)C1=O (configuration not stated)	-2	3	1	-1	-2	.	.
O=C(CNC(=O)c1ccc(Oc2ccccc2)cc1)OCc1ccc(Br)cc1	4	-1	-2	-21	28*	6	4
COc1ccccc1N/C(N)=N/c1nc(C(F)(F)F)cc(=O)[nH]1	1	6	7	-9	18*	7	12
O=C(Nc1ccc(OC(F)(F)F)cc1)N1CCN(c2ccnc3cc(Cl)ccc23)CC1	4	4	-3	-32	36*	12	35*
CSc1cccc(CNC(=O)C2CCC(=O)N(CC3CCCCC3)C2)c1 (configuration not stated)	-1	-1	2	-4	-5	.	.
CCCCOc1ncnc2c1[nH]c1ccc(F)cc12	0	0	2	-31	30*	12	70*
NS(=O)(=O)c1ccc(NC=C2C(=O)OC3(CCCCC3)OC2=O)cc1	-2	3	1	3	2	.	.
CCCn1c(Nc2nc3ccccc3n2C)nc2ccccc21	-1	19	1	-29	32*	24*	8
O=C1c2ccccc2C(=O)c2c1cccc2N1CCCC1	1	-2	-6	6	3	.	.
Cn1c(/N=C(\N)c2ccccc2)nc2ccccc21	0	0	.	.	.	.	.
